Data reported in PubChem BioAssay (NCI).
This is part of a sample that, as a whole, favours compounds with a hit. Of some 83,000 tested, about 20% had one in any assay.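 Compound tested at a single concentration for 48 hours in 96-well plates; a percent growth value below 10 was scored as active.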 A number with no mark means an inactive call. Calls of active or inactive are those of the source.

Test system: NCI/ADR-RES ovarian
Test: NCI-60 one-dose screen, 48 h (100 = growth as untreated, 0 = no growth, -100 = all killed)
Conditions: 10 µM unless noted

Compound	growth
COc1ccc(O)c(-c2cc(-c3ccccc3)c(C#N)c(=O)[nH]2)c1	97.3%
CN(C)c1ccc(/C=C2\C=C(c3ccccc3)N(CCc3ccccc3)C2=O)cc1	48.6%
O=c1oc2ccc(Cl)cc2cc1-c1cs/c(=N/N=C\c2ccc(Cl)cc2)n1/N=C/c1ccc(Cl)cc1	106%
O=C1c2ccccc2C2(c3ccc(O)cc3)c3ccccc3Oc3cccc1c32 (centres undefined)	11.1%
c1ccc([P+](CCCc2n(Cc3ccc4ccccc4c3)c3ccccc3[n+]2Cc2ccc3ccccc3c2)(c2ccccc2)c2ccccc2)cc1	83.7%
C/C(Cc1ccc(Cl)cc1)=C(/c1ccc(Cl)cc1)c1ccc(OCCN(C)C)cc1	77.5%
COc1cc2c(cc1OC)-c1ccc3cc4c(cc3c1N(CCCN1CCCCC1)C2)OCO4	54.7%
COc1ccc(C(=O)/C=C/c2cc3c(c(OC)c2)OCC(=O)N3)cc1	36.7%
Cn1nnnc1-c1ccc(N)cc1	98.1%
CCCCNCC(=O)Nc1ccc(C(=O)OCC)cc1	107%
CCCCCOC(=O)c1ccc(NC(=O)CNCC(C)C)cc1	101%
Cc1nc(Nc2cccc(NC(=O)Nc3ccc(Cl)cc3)c2)c2ccccc2n1	87.4%
C=C(Cl)COC(=O)C(C)(C)O	95.2%
CCNCCNc1cc(-c2ccc(Cl)cc2)c(C#N)c2nc3ccccc3n12	22.6%
O=C1NCC(=O)N(Cc2ccco2)[C@H]1Cc1ccccc1	104%
Cc1ccc(NC(=O)C(Cl)Cl)cc1	99.9%
CCOc1cccnc1/C=N/NC(N)=S	48.8%
O=C(c1ccccc1)c1ccc(Cl)c([N+](=O)[O-])c1	108%
CCN(CC)CC(=O)Nc1cccc(C(=O)OC(C)C)c1	97%
CCOC(=O)C(O)C(O)(c1ccccc1)c1ccccc1 (centres undefined)	102%

Compound	growth
C[C@@H]1C(=O)N(C[C@@H](Cc2ccccc2)NC(=O)OCc2ccccc2)[C@]1(Cc1ccccc1)C(=O)OCc1ccccc1	21%
CC1(C)N=C(N)N=C(N)N1c1cccc(CN)c1	96.4%
CC(c1ccc(-n2cccn2)cc1)c1cnc(N2CCc3ccc(C(N)=O)cc3C2)s1 (centres undefined)	32.1%
COc1ccc(OC)c(Nc2nc3nonc3nc2Nc2cccc(Br)c2)c1	9.06% (active)
N#Cc1c(N)nc2c(nnn2-c2cccc(Br)c2)c1N	103%
[2H]c1nc(Nc2ncc(F)c(-c3cc(F)c4nc(C)n(C(C)C)c4c3)n2)c([2H])c([2H])c1CN1CCN(C([2H])([2H])C([2H])([2H])[2H])CC1	81%
Cc1c(C(=O)O)nnn1-c1nccs1	103%
CCNCCNc1cc(-c2ccc(C(=O)OC)cc2)c(C#N)c2nc3ccccc3n12	57%
CO[C@H]1/C=C/O[C@@]2(C)Oc3c(C)c(O)c4c(c3C2=O)C(=O)C(/C=N/N(c2ccccc2)c2ccccc2)=C(NC(=O)/C(C)=C\C=C\[C@H](C)[C@H](O)[C@@H](C)[C@@H](O)[C@@H](C)[C@H](OC(C)=O)[C@@H]1C)C4=O	6.55% (active)
O[C@H]1CO[C@H]2[C@@H]1OC[C@@H]2Oc1ccc(Nc2nc(Nc3ccc(F)c(Cl)c3)ncc2F)cc1Cl	97.6%
CCNCCNc1cc(-c2cccc(C(F)(F)F)c2)c(C#N)c2nc3ccccc3n12	-55% (active)
CN(C)CCN1C(=O)c2cccc3c(-c4ccc(-c5nc6c7ccccc7c7ccccc7c6[nH]5)cc4)ccc(c23)C1=O	88.1%
CCOC(=O)c1c(C)nc2c(c1N)/C(=C/c1ccc(OC)cc1)C(=O)N2Cc1ccc(F)cc1	15.1%
CSc1ccc(Cl)c(C(=O)Nc2sccc2C(N)=O)c1	99%
CN1C[C@@H](c2ccc(Cl)cc2)[C@]2(NC(=S)N(c3ccc(F)c(Cl)c3)C2=O)[C@@]12C(=O)NC1C=CC(Cl)=C[C@H]12 (some centres undefined)	42%
O=C(Nc1ccccc1)c1sc(-c2cccc(C(F)(F)F)c2)cc1O	83.2%
NS(=O)(=O)c1cn(-c2ncnc3nc[nH]c23)ccc1=O	105%
Nc1c(C(=O)c2ccccc2)nnc2ncnn12	107%
CCCCCCCSc1ccc(C(=O)O)cc1	109%
